Compound activity as filed in PubChem BioAssay.
A selection: hits, their analogues and other compounds. The true share with any hit is near 9.4%.
ELG1 genotox: qHTS screen for small molecules that induce genotoxicity in human embryonic kidney (HEK293T) cells expressing luciferase-tagged ELG1 | HEK293T ELG1-luciferase reporter, luminescence, 16 h | Potency, µM (series often up to 46 µM), inactives show at the highest dose activity change, positive = activation, actives largely listed as activators | 330,000 tested, 1.3% active | AID 504466, 2011; further: % of control where 0% means no effect; nearly all actives have a fitted effect of over 60% in size
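ELG1-luciferase HEK293T cells, 2,000/well; compound pinned in; 16 hr, 37 °C, 5% CO2; ONE-Glo, 30 min RT; luminescence on CCD imager.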
NPC1 promoter act: qHTS Assay for NPC1 Promoter Activators; Huh7 NPC1 promoter luciferase reporter, 24 h; Potency, µM (top dose mostly 9.22 µM), for the others: at the highest dose activation, actives largely listed as activators; 320,000 tested, 2.4% active; further: % of control where 0% means no effect; nearly all actives have a fitted effect of over 60% in size
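Cells: Huh7 expressing luciferase under the NPC1 promoter, 1500/well. Seeded 2 h, compound added, incubated 24 h at 37 °C. Luciferase reagent, 10 min ambient, then luminescence.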
Rab9 promoter act: qHTS Assay for Rab9 Promoter Activators | Huh7 Rab9 promoter-luciferase reporter, luminescence, 24 h | Potency, µM (doses to about 9.22 µM), for the others: at the highest dose activation, negative = inhibition, actives largely listed as activators | 320,000 tested, 2.8% active | AID 485297, 2010; further: % of control where 0% means no effect; nearly all actives have a fitted effect of over 60% in size
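Promoter activation is measured as luciferase luminescence in Huh7 cells stably transfected with a Rab9 promoter–luciferase construct, following 24 h compound exposure at 37 °C and 10 min reagent incubation at ambient temperature.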
FLuc modulator: qHTS profiling assay for firefly luciferase inhibitor/activator using purifed enzyme and Km concentrations of substrates (counterscreen for miR-21 project); purified FLuc, Km substrates, luminescence inhibition; 360,000 tested, 6.9% active; Luciferin 4-monooxygenase (Photinus pyralis), P08659; Potency, µM (highest dose often 57.5 µM), inactives show at the highest dose activity change, negative = inhibition, hits mostly inhibitors;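 further: plate controls were vehicle for no effect and reference inhibitor for full effect; nearly all actives have a fitted effect of over 55% in size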
Target sequence (P08659 whole entry, looked up): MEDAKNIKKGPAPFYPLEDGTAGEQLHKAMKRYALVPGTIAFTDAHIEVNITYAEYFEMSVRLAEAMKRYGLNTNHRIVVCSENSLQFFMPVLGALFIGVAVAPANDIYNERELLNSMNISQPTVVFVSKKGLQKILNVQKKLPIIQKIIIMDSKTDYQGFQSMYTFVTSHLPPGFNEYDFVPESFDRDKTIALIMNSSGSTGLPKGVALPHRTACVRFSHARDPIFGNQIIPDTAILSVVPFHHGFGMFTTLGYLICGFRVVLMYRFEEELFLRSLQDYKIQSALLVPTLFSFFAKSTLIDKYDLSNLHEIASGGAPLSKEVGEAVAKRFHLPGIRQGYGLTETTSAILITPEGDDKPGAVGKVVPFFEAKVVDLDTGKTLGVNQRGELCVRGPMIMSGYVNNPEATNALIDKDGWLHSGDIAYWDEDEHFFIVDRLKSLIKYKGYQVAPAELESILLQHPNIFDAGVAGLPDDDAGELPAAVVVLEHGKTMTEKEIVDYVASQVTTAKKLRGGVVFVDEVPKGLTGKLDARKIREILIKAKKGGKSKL
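Biochemical qHTS of compounds, final roughly 60 µM downward over six points, against 10 nM purified firefly luciferase using Km concentrations of substrates (10 uM D-luciferin, 10 uM ATP) in Tris acetate pH 7.5 buffer; luminescence output.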
ELG1 repair inh: qHTS screen for small molecules that inhibit ELG1-dependent DNA repair in human embryonic kidney (HEK293T) cells expressing luciferase-tagged ELG1; 330,000 tested, 2.3% active; Potency, µM (titrated, usually from 46.1 µM), for inactives: at the top dose activity change, negative = inhibition, most hits filed as inhibitors; HEK293T ELG1-luciferase reporter, luminescence, 16 h; DNA damage induced by 5-fluorouridine; AID 504467, 2011; further: on the % scale 0 is the no-effect control and ±100 the full control effect; nearly all actives have a fitted effect of over 55% in size
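Quantitative HTS, concentration-response format. 2,000 cells/well co-treated with 5-fluorouridine and compound, 16 hr in 5% CO2 at 37 °C; ONE-Glo luminescence read after 30 min.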
SMN2 splice enh: qHTS Assay for Enhancers of SMN2 Splice Variant Expression. AID 1458, 2008. Potency, µM (highest dose often 46.1 µM), for the others: at the highest dose activity change, positive = activation, most hits filed as activators. HEK293 SMN2-luciferase splicing reporter, luminescence, 30-36 h. 210,000 tested, 2.8% active; further: % of control where 0% means no effect; nearly all actives have a fitted effect of over 55% in size
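HEK293 cells carry an SMN2 minigene-luciferase reporter in which exon 7 inclusion puts luciferase in frame. Cells were seeded at 2000 cells/well, attached for 10-12 hours, then exposed to compounds for 30-36 hours at 37C before ONE-Glo luminescence.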
* hit, by the source's call; ? = inconclusive; · = no result shown. The call rests on the fitted dose curve; in most records, active means well fitted curve in the direction sought with a large enough effect; inconclusive means small, poorly fitted or top-dose-only effect, or another doubt; inactive means no such curve, though single readings can be large; an effect the other way counts as inactive or inconclusive. Potency means the concentration at half of the fitted maximal effect.

SMILES | ELG1 genotox | NPC1 promoter act | Rab9 promoter act | FLuc modulator | ELG1 repair inh | SMN2 splice enh
Cc1ccc(C(=O)N2CCN(c3ccccc3)CC2)cc1S(=O)(=O)N1CCCC1 | -12% | 3% | -5% | -1% | 16µM* | -32%
Cc1ccc(-c2nn(-c3cccc(F)c3)cc2CNCc2cccnc2)o1 | -6% | -1% | 1% | 19µM* | -12% | ·
O=C(/C=C/c1ccc2c(c1)OCO2)Nc1nc2ccccc2s1 | 18µM* | 1.6µM* | 0.79µM* | 1.2µM* | ? | 3.5µM*
O=C(N/N=C/c1ccccn1)c1cccc(S(=O)(=O)Nc2ccccc2Cl)c1 | -3% | 0% | -5% | ? | -13% | -5%
Nc1nc2ccc(NC(=O)c3ccco3)cc2s1 | ? | ? | ? | 15µM* | ? | ·
Cc1cccc(C(=O)N/N=C/c2ccccn2)c1 | ? | ? | 3.5µM* | 19µM* | ? | 2µM*
COc1ccccc1N1CCN(S(=O)(=O)CCNC(=O)CC2CCCCC2)CC1 | -23% | 0% | -3% | -1% | 12µM* | ·
Nc1nc(-c2ccccc2)c(N=Nc2cccnc2)s1 | -5% | 0% | -2% | -3% | 6% | -25%
Cn1ccnc1SCC(=O)Nc1cc(Cl)ccc1Cl | · | · | · | -4% | · | -2%
CCOC(=O)C1=C(CN(CC)Cc2ccccc2)NC(=O)NC1c1ccc(OC(C)C)cc1 (stereo not drawn) | · | · | · | 3% | · | -61%
CC(C)c1ccc(NC(=O)N(CCc2nc3ccccc3[nH]2)C2CCCC2)cc1 | 2% | 7% | 4% | 7.6µM* | ? | -3%
CCOC(=O)c1cccc(NC(=O)CC(c2ccc(F)cc2)N2Cc3ccccc3C2=O)c1 (stereo not drawn) | · | · | · | -2% | · | ·
CN(C)CCCNC(=O)c1ccc(/C=N/O)nc1 | ? | 2.5µM* | 2.8µM* | 11µM* | ? | ·
Cc1ccc2c(CC(=O)N3CCN(c4cccc(Cl)c4)CC3)coc2c1 | · | · | · | 2% | · | 4%
c1cc2c(cc1C1=NNC(=NC3CC3)SC1)OCCO2 | ? | 0.0003µM* | 0.0013µM* | 0.24µM* | ? | -80%
CCc1cccc(-n2c(=O)c3cccnc3n2CC(=O)Nc2c(C)cc(C)cc2C)c1 | · | · | · | -2% | · | ·
O=C(/C=C/c1ccccc1Cl)NC1CCCCC1 | ? | 2.8µM* | 3.5µM* | 11µM* | ? | ·
CCOC(=O)c1ccc(NC(=S)Nc2ccccc2)cc1 | 8% | 1% | -2% | ? | 24% | ?
COc1ccc(C(=O)Nc2nc(-c3nnn(-c4ccc(F)cc4F)c3C)ns2)cc1 | · | · | · | -5% | · | ·
COc1ccc(-n2c(=O)c3c4c(sc3n(Cc3cc(=O)n5c(C)cccc5n3)c2=O)CCC4)c(OC)c1 | · | · | · | -3% | · | -8%
Cc1nnc(SCc2nnc(-c3ccccc3Br)o2)n1-c1ccccc1 | 1% | -1% | -1% | -14% | 5% | -11%
O=C(Nc1ccccc1)Nc1cc(Cl)cc(Cl)c1 | -1% | 11% | ? | 27µM* | 0% | -9%
CCCCOc1ccc(C(=O)N2CCC(c3nc4ccccc4o3)CC2)cc1 | · | · | · | -4% | · | ·
Cc1cc(-c2nc3ccccc3[nH]2)ccc1N | ? | 0.89µM* | 0.56µM* | 4.3µM* | ? | 6.3µM*
Cc1ccc2nc(/C(C#N)=C/c3cccc(Br)c3)[nH]c2c1 | · | · | · | ? | · | -3%
O=C(N/N=C/c1ccc(F)cc1)c1sccc1OCc1ccc(F)cc1 | 12% | -18% | -8% | 9.5µM* | 13% | 4%
COc1cc(-c2cc(=O)c3c(O)c(OC)c(OC)c(OC)c3o2)cc(OC)c1OC | -1% | -12% | -6% | 0% | ? | 1%
